In PubChem BioAssay (NCATS):
“And” between values parts separate entries of the source, which are not always exact repeats. Equal entries are not always repeated. Inconclusive results are not listed. The source made the active and inactive calls. Unless noted, calls follow the shape of the dose curve; as a rule, active = well fitted curve in the direction sought with a large enough effect; inconclusive = small, poorly fitted or top-dose-only effect, or another doubt; inactive = no such curve, though single readings can be large; an effect the other way counts as inactive or inconclusive.

What was measured:
[1] = Cellular Toxicity (caspase-3) BJ (AID 658);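 also: 0% = DMSO basal and 100% = 10 µM staurosporine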
Summary of the method: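 Luminescent aminoluciferin-substrate cleavage reports caspase 3/7 activity in normal human BJ fibroblasts after 16 hr compound exposure at 37 °C. Normalized to DMSO (basal) and 10 uM staurosporine (100%); AC50 from Hill fit of concentration-response.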

[2] = Cellular Toxicity (caspase-3) N2a (AID 665);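 also: compound exposure lasted 16 h at 37 °C before readout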
Summary of the method: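 Mouse N2a neuroblastoma cells (1500/well) were treated with compounds for 16 h at 37 °C, then caspase-3/7 activity was read by Caspase-Glo luminescence after 1 h at room temperature. Data were normalized to DMSO and 10 uM staurosporine; AC50 from Hill fits.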

[3] = Cellular Toxicity (caspase-3) Renal Proximal Tubule (AID 667);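 also: cells exposed to compound for 16 hours at 37 °C before detection; 0% = DMSO basal and 100% = 10 µM staurosporine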
Summary of the method: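 In qHTS format, rat primary proximal tubule cells seeded at 1000 per well are exposed to compounds for 16 hours at 37 °C. An increase in Caspase-Glo 3/7 luminescence indicates caspase activation.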

[4] = MultiTox-Fluor Cytotoxicity Assay - LYMP1-001 - Dead Cells (AID 946)
Summary of the method: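 Cytotoxicity as increased dead-cell protease fluorescence (bis-AAF-R110, 485/520 nm), read 60 min after MultiTox-Fluor reagent. Human lymphoblastoid line exposed 16 h; Hill-fitted AC50, with DMSO as 0% and 15 uM tetraoctylammonium bromide as 100%.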

[5] = Cell Viability - LYMP1-002 - Assay at 16 hr (AID 948);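 also: 0% = DMSO alone and full effect = 92 µM tetraoctylammonium bromide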
Summary of the method: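 Acute cytotoxicity is scored as a concentration-dependent fall in intracellular ATP in a human lymphoblastoid line (LYMP1-002) after 16 hr compound exposure at 37 C, measured by luciferase luminescence.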

[6] = MultiTox-Fluor Cytotoxicity Assay - LYMP1-003 - Dead Cells (AID 961); also: nearly all actives have a fitted effect of over 70% in size
Summary of the method: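 Dead-cell protease release, detected as bis-AAF-R110 fluorescence at 485/520 nm, was measured in LYMP1-003 cells after 16 h compound treatment at 37 C. AC50 values came from Hill-modeled qHTS curves normalized to DMSO (0%) and 15 uM tetraoctylammonium bromide (100%).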

[7] = Cell Viability - LYMP1-003 - Assay at 24 hr (AID 963);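 also: plate controls were DMSO only for no effect and tetraoctylammonium bromide positive control for full effect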
Summary of the method: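 Human lymphoblastoid LYMP1-003 cells (2500/well) were rested 5 hr at 37 C, then exposed to compounds in complete medium for 24 hr at 37 C. Cellular ATP was quantified by CellTiter-Glo luminescence, and AC50 values came from Hill fits of concentration-response data.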

[8] = Cell Viability - LYMP2-003 (AID 965);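 also: cells exposed to compounds for 24 h before reading; 0% = DMSO only and full effect = 92 µM tetraoctylammonium bromide; nearly all actives have a fitted effect of over 50% in size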
Summary of the method: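 Acute cytotoxicity is scored as a concentration-dependent drop in intracellular ATP, measured by luciferase luminescence in human lymphoblastoid cells treated for 24 hours at 37 C. AC50 values derive from Hill-equation modelling.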

[9] = Cell Viability - LYMP2-013 (AID 970);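 also: series mostly up to about 92 µM; 0% = DMSO only and full inhibition = tetraoctylammonium bromide control; nearly all actives have a fitted effect of over 55% in size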
Summary of the method: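 Human lymphoblastoid cells, 2500/well, were preincubated 5 hr at 37 C, then treated with compounds for 24 hr at 37 C in complete medium. Intracellular ATP was read by CellTiter-Glo luminescence; AC50 from Hill-equation fits of concentration-response data.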

[10] = Cell Viability - LYMP2-019 (AID 973);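 also: 0% = DMSO alone and full effect = 92 µM tetraoctylammonium bromide; nearly all actives have a fitted effect of over 55% in size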
Summary of the method: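 Human lymphoblastoid cells were seeded at 2500 cells/well, preincubated 5 hr at 37 C, then exposed to compounds for 24 hr at 37 C in complete medium. Intracellular ATP was measured by CellTiter-Glo luminescence; AC50 from Hill fits.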

[11] = Cell Viability - LYMP2-008 (AID 980); also: % is scaled to controls: 0 for no effect and ±100 for the full control effect; nearly all actives have a fitted effect of over 60% in size
Summary of the method: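 Human lymphoblastoid cells (2500/well) were plated, held 5 hr at 37 C, then exposed to compounds for 24 hr at 37 C in complete medium. Intracellular ATP was read by CellTiter-Glo luminescence; AC50 from Hill-fitted concentration-response.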

[12] = Cell Viability - LYMP2-012 (AID 982);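 also: cellular ATP by luciferase luminescence where a drop means cytotoxicity; cells exposed to compound for one day before reading; 0% = DMSO only and full loss = 92 µM tetraoctylammonium bromide; nearly all actives have a fitted effect of over 55% in size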
[13] = Cell Viability - LYMP2-016 (AID 984); also: % is scaled to controls: 0 for no effect and ±100 for the full control effect; nearly all actives have a fitted effect of over 55% in size
Summary of the method: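 Acute toxicity in a Coriell human lymphoblastoid line is scored as loss of intracellular ATP over 24 h of treatment in complete medium. CellTiter-Glo signal is fitted across concentrations with the Hill equation to give AC50.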

[14] = Cell Viability - LYMP1-002 - Assay at 24 hr (AID 993); also: % is scaled to controls: 0 for no effect and ±100 for the full control effect
Summary of the method: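 Human lymphoblastoid LYMP1-002 cells, 2500/well in complete medium, were treated with compounds for 24 h at 37 C; intracellular ATP was read by CellTiter-Glo luminescence. AC50 values came from Hill-equation fits of qHTS concentration-response data.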

[15] = Cell Viability - LYMP1-002 - Assay at 40 hr (AID 994);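 also: 0% = DMSO only and full inhibition = 92 µM tetraoctylammonium bromide; nearly all actives have a fitted effect of over 60% in size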
Summary of the method: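 Human lymphoblastoid cells, 2500/well in complete medium, were preincubated 5 hr at 37 C, then exposed to compounds for 40 hr at 37 C. Intracellular ATP was read by CellTiter-Glo luminescence after 30 min at room temperature; AC50 from Hill-equation fits.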

[16] = qHTS Assay for Identification of Small Molecule Inducers of Hypoxia Response (AID 2120; active = well fitted curve in the direction sought with a large enough effect in the signal ratio, with a control signal flat, not every such curve was filed as active; the % refers to the signal ratio; also: 0% is about no effect)
Summary of the method: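 HRE-beta-lactamase reporter in CellSensor HRE-bla ME-180 cells, 2500 cells/well in Opti-MEM with 0.5% dialyzed FBS; compounds tested as titration series, 17 h at 37 degrees C. CCF4 substrate 2.5 h at room temperature; AC50 from 460/530 nm ratio.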

[17] = target: Peroxisome proliferator-activated receptor alpha (Homo sapiens) (UniProt Q07869); experiment: qHTS assay for small molecule agonists of the peroxisome proliferator-activated receptor alpha (PPARalpha) signaling pathway (AID 651778); conditions: PathHunter PPARalpha complementation, chemiluminescence, 6 h; stronger effect = higher value; also: % of control where 0% means no effect
Summary of the method: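 Cells plated at 2,000/well and held overnight at 37 C, 5% CO2, then compound added by pin tool for 6 hr; after PathHunter detection reagent and 60 min at room temperature, chemiluminescence from enzyme complementation was read.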

[18] = qHTS assay for cell viability of HEK293 cells (AID 743288); conditions: ATP luminescence (CellTiter-Glo), 18 h, stronger effect = lower value; also: % is scaled to controls: 0 for no effect and ±100 for the full control effect; nearly all actives have a fitted effect of over 50% in size
Summary of the method: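 The Tox21 protocol used parental HEK293 cells treated for 18 h at 37 C with compounds delivered by pintool; ATP-coupled luminescence after 30 min at room temperature gave viability.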

[19] = qHTS assay for cell viability of the p53RE-bla HCT-116 cell line (AID 743292)
Summary of the method: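 ATP-based luminescence, 16 h compound exposure at 37 C, p53RE-bla HCT-116 cells at 4,000/well.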

[20] = Cellular Toxicity (caspase-3) SHSY5Y (AID 657)
Summary of the method: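 Cells plated and incubated 5 h at 37 °C, dosed over a concentration range, incubated 16 h, then given Caspase-Glo 3/7 reagent for 1 h at room temperature before luminescence reading. Staurosporine (10 uM) defined full stimulation.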

Chain of Peroxisome proliferator-activated receptor alpha (Homo sapiens) (Q07869 whole entry, looked up): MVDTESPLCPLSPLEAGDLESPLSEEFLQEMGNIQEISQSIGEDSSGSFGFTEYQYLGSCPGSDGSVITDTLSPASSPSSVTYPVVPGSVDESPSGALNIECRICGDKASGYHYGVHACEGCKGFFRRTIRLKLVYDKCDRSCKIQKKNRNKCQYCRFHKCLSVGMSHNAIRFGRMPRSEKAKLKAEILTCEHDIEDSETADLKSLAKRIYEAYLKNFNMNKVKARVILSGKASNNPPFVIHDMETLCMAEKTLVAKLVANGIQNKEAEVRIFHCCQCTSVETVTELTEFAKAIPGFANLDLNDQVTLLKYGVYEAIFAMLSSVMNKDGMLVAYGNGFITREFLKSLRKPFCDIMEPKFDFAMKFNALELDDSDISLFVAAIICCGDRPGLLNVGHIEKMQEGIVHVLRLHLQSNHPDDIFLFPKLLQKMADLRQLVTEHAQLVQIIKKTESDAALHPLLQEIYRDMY

O=S(=O)(Cl)c1ccccc1
inactive: outcome [1] | outcome [2] | outcome [3] | outcome [4] | outcome [5] | Potency [6] | outcome [7] | Potency [8] | Potency [9] | Potency [10] | Potency [11] | Potency [12] | Potency [13] | Potency [14] | Potency [15] | Potency [16] | max response [17] -0.206% and -0.679% | max response [18] 1.81% and -4.13% | Potency [19]

Cc1ccc([N+](=O)[O-])cc1
inactive: outcome [20] | outcome [1] | outcome [2] | outcome [3] | outcome [4] | outcome [5] | Potency [6] | outcome [7] | Potency [8] | Potency [9] | Potency [10] | Potency [11] | Potency [12] | Potency [13] | Potency [14] | Potency [15] | Potency [16] | max response [17] -0.114% | max response [18] 0.535% | Potency [19]

CCBr
inactive: outcome [20] | outcome [1] | outcome [2] | outcome [3] | outcome [4] | outcome [5] | Potency [6] | outcome [7] | Potency [8] | Potency [9] | Potency [10] | Potency [11] | Potency [12] | Potency [13] | Potency [14] | Potency [15] | Potency [16] | max response [17] -2.39% | max response [18] -3.34% | Potency [19]

Nc1ccc2ccccc2c1
inactive: outcome [20] | outcome [1] | outcome [2] | outcome [3] | outcome [4] | outcome [5] | Potency [6] | outcome [7] | Potency [8] | Potency [9] | Potency [10] | Potency [11] | Potency [12] | Potency [13] | Potency [14] | Potency [15] | Potency [16] | max response [17] -2.41% | max response [18] 3.26% | Potency [19]

OCCOCCO
inactive: outcome [20] | outcome [1] | outcome [2] | outcome [3] | outcome [4] | outcome [5] | Potency [6] | outcome [7] | Potency [8] | Potency [9] | Potency [10] | Potency [11] | Potency [12] | Potency [13] | Potency [14] | Potency [15] | Potency [16] | max response [17] -3.41% | max response [18] 1.68% | Potency [19]

CCOS(C)(=O)=O
inactive: outcome [20] | outcome [1] | outcome [2] | outcome [3] | outcome [4] | outcome [5] | Potency [6] | outcome [7] | Potency [8] | Potency [9] | Potency [10] | Potency [11] | Potency [12] | Potency [13] | Potency [14] | Potency [15] | Potency [16] | max response [17] 0.417% | max response [18] -14.8% | Potency [19]

COC(=O)Nc1nc2ccccc2[nH]1
inactive: outcome [20] | outcome [1] | outcome [2] | outcome [3] | outcome [5] | Potency [6] | outcome [7] | Potency [8] | Potency [9] | Potency [10] | Potency [12] | Potency [13] | Potency [14] | Potency [16] | max response [17] -5.67% and 0.607% | max response [18] -9.84% and -19.2% | Potency [19]
